Values without a mark were called inactive. A call without a number means that no potency is given here. Activity calls are given as the source filed them. Calls follow the shape of the full dose curve.
Assay: qHTS assay to identify small molecule agonists of the sonic hedgehog signaling (Shh) pathway (AID 1259368);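 also: NIH/3T3-derived 3T3Gli1-Luc cells carrying a stable Gli1-driven firefly luciferase reporter; nearly all actives have a fitted effect of over 15% in size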
Settings: NIH/3T3 Gli1-Luc reporter, luciferase, 24 h; series mostly up to 92.4 µM
Description: National Center for Advancing Translational Sciences [NCATS]
NIH Chemical Genomics Center [NCGC]
U.S. Environmental Protection Agency [EPA]
National Institutes of Environmental Health Sciences [NIEHS]
National Toxicology Program [NTP]
The sonic hedgehog (Shh) pathway is essential for normal embryonic development. Dysregulation of the Shh pathway can cause severe developmental defects in organs. Therefore chemicals that interfere with the pathway are potential developmental toxicants. A cell line designated 3T3Gli1-Luc (DMB/OARSA/CFSAN/FDA, Laurel, MD), a NIH/3T3 derived clone containing stably integrated Gli1-Luc reporter is used to detect chemical interference of the Shh pathway, by changes in the expression of the firefly Luc gene under the control of the Gli1 transcriptional response element. This cell line was used to screen Tox21 libraries for identifying and prioritizing the potential developmental toxicants that interfere Shh pathway.
3T3 Gli1-Luc cells were dispensed at 2,000 per well in 5uL of culture medium into white solid bottom 1536-well plates (Greiner Bio-One, Monroe, NC) using a Multidrop Combi (Thermo Scientific, Waltham, MA) dispenser. The assay plates were incubated at 37 C and 5% CO2 for 4hr, and then 23nL of compounds dissolved in DMSO and positive control were transferred using a Pintool station (Wako, San Diego, CA). The assay plates were incubated at 37C and 5% CO2 for 24hr. For luciferase read, 4uL of Amplite Luciferase reporter gene assay reagent (AAT Bioquest, Inc. Sunnyvale, CA) was added to each well of the assay plates using Flying Reagent Dispenser (FRD, Aurora Discovery, San Diego, CA) and incubated at room temperature for 30min. The luminescence signal was measured using a ViewLux plate reader (Perkin Elmer, Shelton, CT).

| Compound | Potency | activity change |
| --- | --- | --- |
| C=CC(=C)CCCC(C)(C)OC(C)=O | inactive | – |
| C=CCOC(=O)/C=C\C(=O)OCC=C | inactive | – |
| CCCCC(CC)C(=O)OCCOCCOCCOCCOC(=O)C(CC)CCCC (stereo not given) | inactive | – |
| Nc1ccc(C(=O)OCCCOC(=O)c2ccc(N)cc2)cc1 | inactive | – |
| CCOC(=O)CC(=O)C(=O)OCC | inactive | – |
| CC(C)CCCCCCOC(=O)CCCCC(=O)OCCCCCCC(C)C | inactive | – |
| CCOc1cc(N)c(Cl)cc1C(=O)NCC1CN(Cc2ccc(F)cc2)CCO1 (stereo not given) | inactive | – |
| CC(C)CCCCCOC(=O)CCCCC(=O)OCCCCCC(C)C | inactive | – |
| CCOC(=O)N1CCC(n2c(=O)[nH]c3cc(Cl)ccc32)CC1 | inactive | – |
| CCCCCCCCCCOS(=O)(=O)O | inactive | – |
| CC(C)CCCC(=O)O | inactive | – |
| CO[C@@]12[C@H](COC(N)=O)C3=C(C(=O)C(C)=C(N)C3=O)N1C[C@@H]1N[C@@H]12 | inactive | – |
| Fc1c(F)c(F)c(Br)c(F)c1F | inactive | – |
| N#C/C(=C1\SCC(c2ccccc2Cl)S1)n1ccnc1 (stereo not given) | inactive | – |
| O=C(CCCN1CCC(O)(c2ccc(Br)cc2)CC1)c1ccc(F)cc1 | inactive | – |
| CC1CN(c2cc3c(cc2F)c(=O)c(C(=O)O)cn3-c2ccc(F)cc2F)CCN1 (stereo not given) | – | 0.373% [at 8.39 µM, active compounds read high] |
| O=C(O)c1ccc(CO)o1 | inactive | – |
| CO[C@H]1O[C@H](CO)[C@@H](O)[C@H](O)[C@H]1O | inactive | – |
| O=C(CCCCCCCCC#CI)Oc1ccccc1 | inactive | – |
| Nc1nccs1 | inactive | – |

| Compound | Potency | activity change |
| --- | --- | --- |
| C1COCO1 | inactive | – |
| Cc1oc(C)c(C(=O)Nc2ccccc2)c1C | inactive | – |
| C[N+](C)(C)CCOC(N)=O | inactive | – |
| NC(=O)Nc1ccc(Cl)cc1 | inactive | – |
| COc1ccc(CCC(=O)c2c(O)cc(O[C@@H]3O[C@H](CO)[C@@H](O)[C@H](O)[C@H]3O[C@@H]3O[C@@H](C)[C@H](O)[C@@H](O)[C@H]3O)cc2O)cc1O | inactive | – |
| CCOCCn1c(C2CCN(CCc3ccc(C(C)(C)C(=O)O)cc3)CC2)nc2ccccc21 | inactive | – |
| COc1ccc([C@@H]2Sc3ccccc3NC(=O)[C@@H]2O)cc1 | inactive | – |
| Brc1cc(-c2ccc(Br)c(Br)c2Br)cc(Br)c1Br | inactive | – |
| COc1cc2c(cc1OC)-c1cc(=Nc3c(C)cc(C)cc3C)n(C)c(=O)n1CC2 | inactive | – |
| CNCCCC1c2ccccc2C=Cc2ccccc21 | inactive | – |
| CCCCCCOC(=O)C(C)C | inactive | – |
| CNC(=S)NC | inactive | – |
| CCCCCCCCCCCCCCCCBr | – | -0.182% [at 18.9 µM, active compounds read high] |
| O=C(O)c1cccc(O)c1 | inactive | – |
| CCCCCCOC(=O)CCCCCCCC(=O)OCCCCCC | inactive | – |
| CC1=CC(=O)CC(C)(C)C1(O)/C=C/C(C)=C\C(=O)O (stereo not given) | inactive | – |
| C=CCCCCCCCCCCCCCCCC | – | 0.635% [at 8.39 µM, active compounds read high] |
| CCCCC(CC)CNCC(CC)CCCC (stereo not given) | inactive | – |
| O=C(N[C@@H](c1ccccc1)[C@@H]1CCCCN1)c1cccc(C(F)(F)F)c1Cl | inactive | – |
| CC(=O)CC(c1ccc([N+](=O)[O-])cc1)c1c(O)c2ccccc2oc1=O (stereo not given) | inactive | – |

Reference: PubChem BioAssay (Tox21)
